Results: PubChem BioAssay (Tox21)
Unmarked numbers belong to inactive results. Activity calls are given as the source filed them. Calls come from the whole dose curve; as a rule, active = well fitted curve in the direction sought with a large enough effect in the repeat runs; inconclusive = weak or mixed curves; inactive = flat fitted curve, though single readings scatter.

Assay: qHTS assay to test for compound auto fluorescence at 460 nm (blue) in HepG2 cell free culture (AID 720685)
Settings: Cell-free culture medium, blue autofluorescence 405/460 nm; series mostly up to 91.3 µM
From the text: U.S. Tox21 Program National Center for Advancing Translational Sciences [NCATS] NIH Chemical Genomics Center [NCGC] U.S. Environmental Protection Agency [EPA] National Institutes of Environmental Health Sciences [NIEHS] National Toxicology Program [NTP] U.S. Food and Drug Administration [FDA] Tox21 Assay Overview: Compound auto fluorescence often interferes with screening of the compound library against various biological targets and signaling pathways. Some of these compounds may have fluorophoric properties. Such properties may interfere with the assay outputs resulting in false positives and/or negatives. To decrease such complications and ensure the compound activities are relevant in terms of biological response, the Tox21 10K compound library was screened for auto fluorescence. From the fluorophores used as reporter signals in our screening assays, the auto fluorescence equivalencies of compounds against three fluorophores have been evaluated: Triamterene, Fluorescein and Rose Bengal sodium for blue, green and red fluorescence, respectively. The fluorescence intensities were measured using Excitation/Emission wavelengths at 405/460nm, 485/535nm and 540/590nm for blue, green and red labels, respectively. This assay includes the blue fluorescence data.
Tox21 Assay Protocol Summary: 5 uL of culture medium (MEM containing 10% FBS) per well was dispensed into black wall/clear bottom 1536-well plates using a Multidrop Combi Dispenser (ThermoFisher Scientific, Waltham, MA). After 23 nL compound or DMSO vehicle was transferred into assay plate by a pintool work station (Kalypsys, San Diego, CA), fluorescence intensities in the assay plates were measured by an Envision (PerkinElmer, Shelton, CT) plate reader using three labels for measuring blue, green and red fluorescence at […] 460, 535 and 590nm respectively.
% is set by controls: 0 for no effect and ±100 for the full control effect.

Row | SMILES | outcome | fluorescence, % of fluorescent control
1 | CC/C=C\CCOC(=O)c1ccccc1O | inactive | 
2 | CCC(=O)CC | inactive | 
3 | CC(C)(CO)C(O)C(=O)NCCCO (stereo not given) | inactive | 
4 | CCOC(CN1CCN(CC(C)C(=O)c2ccccc2)CC1)c1ccccc1 (stereo not given) | inactive | 
5 | O=C=NCC1CCCC(CN=C=O)C1 (stereo not given) | inactive | 
6 | NCC1(Cc2noc(=O)[nH]2)CCCCC1 | inactive | 
7 | CC(=O)O[C@@H]1CC2CCC1(C)C2(C)C (stereo not given in full) | inactive | 
8 | Nc1nnnn1-c1ccccc1 | inactive | 
9 | CC(C)=CCC/C(C)=C/COC=O | inactive | 
10 | CC(C)CCOC(=O)c1ccccc1 | inactive | 
11 | c1ccc2c(CC3=NCCN3)cccc2c1 | inactive | 
12 | COC(C)(OC)OC | inactive | 
13 | CCO[Si](CC)(OCC)OCC | inactive | 
14 | Fc1ccccc1 | inactive | 
15 | CCCCCCC1(C)CCC(=O)O1 (stereo not given) | inactive | 
16 | C[Si]1(C)O[Si](C)(C)O[Si](C)(C)O[Si](C)(C)O[Si](C)(C)O1 | inactive | 
17 | Cc1cc(C)c(C(=O)O)c(C)c1 | inactive | 
18 | OC1OCCOC1O (stereo not given) | inactive | 
19 | O=Cc1ccccc1Cl | inactive | 
20 | CC1(C)CC(OC(=O)CCCCCCCCC(=O)OC2CC(C)(C)NC(C)(C)C2)CC(C)(C)N1 |  | -0.0702% [at 18.6 µM]

Row | SMILES | outcome | fluorescence, % of fluorescent control
21 | CC(=O)OCC(=O)Nc1cc(C#N)cc(NC(=O)COC(C)=O)c1Cl | inactive | 
22 | Cc1ccc(C)c([N+](=O)[O-])c1 | inactive | 
23 | CCCCOC(=O)C(C)O (stereo not given) | inactive | 
24 | Cn1nnc2c(C(N)=O)ncn2c1=O | inactive | 
25 | c1ccc2cnccc2c1 | inactive | 
26 | COc1cc2c(cc1OC)C(=O)C(CC1CCN(Cc3ccccc3)CC1)C2 (stereo not given) | inactive | 
27 | CC(=O)CCC1=C(C)CCCC1(C)C | inactive | 
28 | c1ccc(B(c2ccccc2)c2ccccc2)cc1 | inactive | 
29 | CCC[C@@H]1C[C@@H](C(=O)N[C@@H]([C@H]2O[C@H](SC)[C@H](O)[C@@H](O)[C@H]2O)[C@@H](C)O)N(C)C1 | inactive | 
30 | CC1CCc2c(N3CCC(O)CC3)c(F)cc3c(=O)c(C(=O)O)cn1c23 (stereo not given) | inactive | 
31 | CC(C)c1ccc(C=O)cc1 | inactive | 
32 | Nc1nc(-c2ccccc2)c(Br)c(=O)[nH]1 | inactive | 
33 | Cn1c(=O)c2c(ncn2CCO)n(C)c1=O | inactive | 
34 | OCC1CCC(CO)CC1 (stereo not given) | inactive | 
35 | C=CC(=O)OCC1CCCO1 (stereo not given) | inactive | 
36 | O=[N+]([O-])c1c(Cl)cc(Cl)cc1Cl | inactive | 
37 | CCCC(=O)OCCC(C)CCC=C(C)C (stereo not given) | inactive | 
38 | CCCCCCCCCCCCCBr | inactive | 
39 | CC(N)CCCC(C)(C)O (stereo not given) | inactive | 
40 | C=CCCCCCCCC | inactive | 
